High-throughput results: PubChem BioAssay, National Center for Advancing Translational Sciences (NCATS)
BAZ2B inh: blocks human BAZ2B; Q9UIF8; AlphaScreen BAZ2B-H3K14Ac peptide displacement; Potency, µM (highest dose often 114 µM), for inactives: top-dose activity change, negative = inhibition, usual class: inhibitors; 360,000 compounds, 4.4% hits; further: potency means the concentration at half of the fitted maximal effect; on the % scale 0 is the no-effect control and ±100 the full control effect; nearly all actives have a fitted effect of over 60% in size
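Inhibition is scored as reduced AlphaScreen emission. The BAZ2B/b-H3(5-23)K14Ac complex (50 nM each) in PBS pH 7.4, 0.01% Tween-20 meets compound (up to 110 uM) for 30 min at RT before bead addition.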
G9a inh: G9a (human) methyltransferase inhibition. G9a H3K9 monomethylation, AlphaScreen, 2 h. Potency, µM (titrated, usually from 102 µM), for inactives: at the top dose activity, negative = inhibition, usual class: inhibitors. 350,000 compounds, 8.8% hits. AID 504332; further: potency means the concentration at half of the fitted maximal effect; on the % scale 0 is the no-effect control and ±100 the full control effect; nearly all actives have a fitted effect of over 75% in size
Target sequence (Q96KQ7 913-1193 limits assumed): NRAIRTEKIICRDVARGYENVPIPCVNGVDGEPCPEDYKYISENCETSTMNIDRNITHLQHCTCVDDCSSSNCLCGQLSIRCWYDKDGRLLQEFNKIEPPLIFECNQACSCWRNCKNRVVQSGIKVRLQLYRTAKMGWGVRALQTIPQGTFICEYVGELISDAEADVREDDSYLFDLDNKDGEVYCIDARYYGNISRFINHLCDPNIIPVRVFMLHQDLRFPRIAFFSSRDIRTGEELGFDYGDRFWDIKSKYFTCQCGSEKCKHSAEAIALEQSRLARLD
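G9a (20 nM) preincubated 15 min RT with compounds, then 500 nM biotinylated H3K9 peptide and 20 uM SAM added; 2 h RT reaction. Monomethyl-H3K9 product detected by AlphaScreen with anti-H3K9me1 antibody, streptavidin donor and anti-rabbit IgG acceptor beads.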
CtBP-E1A blk: blocks the CtBP interaction with E1A; AlphaScreen GST-E1A/His-CtBP binding, 1536-well; hits give low values; activity change, % (concentration not given with the values); 340,000 compounds, 0.49% hits; AID 651724; in the data active means activity change below about -65%; inconclusive means mostly about -30% to -63%; further: on the % scale 0 is the no-effect control and ±100 the full control effect
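In 5 uL wells, 23 nL compound meets equimolar GST-E1A and His-CtBP (5X stock 125 nM each) for 2 h, 37 °C. Beads (5X, 50 ug/mL) then 1 h, 37 °C, dark.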
Six1-Eya2 inh: Six1/Eya2 interaction inhibition. Q15475+O00167. AlphaScreen GST-Six1/His-Eya2 binding, biochemical; hits give low values. activity change, % (test concentration not listed). 360,000 compounds, 0.56% hits; in the data active means activity change below about -65%; inconclusive means mostly about -30% to -63%; further: on the % scale 0 is the no-effect control and ±100 the full control effect
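Compounds are tested against tagged Six1 and Eya2 proteins bridged by glutathione donor and nickel acceptor beads; after a one-hour incubation at 37 °C without light, AlphaScreen emission is recorded.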
JMJD2A Tudor: inhibitors of human JMJD2A Tudor domain. O75164. AlphaScreen JMJD2A-Tudor / H3K4me3 peptide binding. Potency, µM (series often up to 114 µM), for the others: at the top dose activity change, negative = inhibition, usual class: inhibitors. 390,000 compounds, 4.4% hits; further: potency means the concentration at half of the fitted maximal effect; on the % scale 0 is the no-effect control and ±100 the full control effect; nearly all actives have a fitted effect of over 50% in size
HP1b binding inh: blocks HP1-beta chromodomain binding to methylated histone tails | AlphaScreen HP1-beta / biotin-H3K9me3 peptide binding | 390,000 compounds, 0.56% hits | P83916 | Potency, µM (top dose mostly 114 µM), for inactives: top-dose activity change, negative = inhibition, hits mostly inhibitors; further: potency means the concentration at half of the fitted maximal effect; nearly all actives have a fitted effect of over 70% in size
Target sequence (P83916 whole entry, looked up): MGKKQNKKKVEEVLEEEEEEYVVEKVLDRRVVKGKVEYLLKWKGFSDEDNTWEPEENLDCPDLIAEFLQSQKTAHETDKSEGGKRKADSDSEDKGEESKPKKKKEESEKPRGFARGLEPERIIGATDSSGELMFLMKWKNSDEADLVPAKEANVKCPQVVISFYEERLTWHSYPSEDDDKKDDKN
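HP1-beta protein (50 nM final) preincubated 30 min at room temperature with biotinylated H3(1-18)K9me3 peptide (50 nM) in PBS pH 7.4, 0.01% Tween-20, then compound added for 30 min. AlphaScreen streptavidin donor/nickel chelate acceptor beads (10 ug/mL final), 30 min dark, luminescence read.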
* marks the source's active call; other numbers are inactive results; ? = inconclusive; nt = no result shown; ! = not active in a repeat; [ ] = another dose, or the depositor's remark. Sampled rows, rich in hits. Any-hit rate of the full collection: about 10%. Unless noted, the call rests on the fitted dose curve; in most records, active means well fitted inhibition curve with a large enough effect; inconclusive means small, poorly fitted or top-dose-only effect; inactive means no such curve, though single readings can be large or run the other way.

SMILES	BAZ2B inh	G9a inh	CtBP-E1A blk	Six1-Eya2 inh	JMJD2A Tudor	HP1b binding inh
Cc1nc(NC(=O)c2cc3ccccc3o2)sc1C	56µM*	21%	-4	1	-12%	6%
CNC(=O)OCc1cccc(COC(=O)NC)n1	?	45µM*!	6	-1	-5%	32%
COc1ccc(Br)c2c1-c1nc(NC(=O)c3ccc(F)cc3)sc1C2	71µM*	-22%[59 µM]	nt	nt	-26%	34%
COc1ccc(C(CC(=O)NCc2ccccc2)Sc2n[nH]c(-c3ccc(Cl)cc3)n2)cc1 (stereo unspecified)	7%	25µM*	nt	0	-17%	20%
Cc1cccn2c(=O)cc(COc3cccc(NC(=O)c4ccccc4F)c3)nc12	-27%	-17%[59 µM]	nt	nt	?	11%[57 µM]
N#C/C(=C\c1ccc(OCc2ccc(F)cc2)cc1)C(=O)Nc1cccc(C(=O)O)c1	79µM*	-8%[12.7 µM]	2	1	-31%	22%
CCOC(=O)c1c(NC(=O)/C=C/c2ccc(OCC)cc2)sc(C(C)=O)c1C	3%	-4%[59 µM]	nt	nt	6%	41%
Cc1ccc2c(c1)C1(C(=O)N2)N2CCCC2C(C(=O)c2ccc3ccccc3c2)C12C(=O)Nc1ccccc12 (stereo unspecified)	?	?	-7	1	50µM*	?
CCCCCCCC/C=C\CCCCCCCC(=O)OCC(CO)OC(=O)CCCCCCC/C=C\CCCCCCCC (stereo unspecified)	nt	-3%[59 µM]	nt	nt	nt	nt
CC(=O)c1sc2nc(CSc3nnnn3-c3ccccc3)[nH]c(=O)c2c1C	?	56µM*	-8	-17	-31%	10%
CCCCOc1ccc(CNC(=O)c2cccc(NC(=O)N3CCSc4ncccc43)c2)cc1	-9%	?	nt	nt	-15%	-6%
CCN(CC)CCCNC(=O)Cc1csc2nc(-c3ccc(Cl)cc3)cn12	?	3%[59 µM]	nt	nt	-29%	8%[57 µM]
COc1ccc2c(c1)S(=O)(=O)c1ccccc1N2	-2%	14%	3	1	-19%	27%
CC1=C(C(=O)Nc2ccccc2)C(c2ccco2)C(C#N)=C(SCC(=O)Nc2cccc(C)c2C)N1 (stereo unspecified)	10%	?	-2	-6	-14%	28%
COc1cc2c(cc1OC)C(COc1ccc3c(C)cc(=O)oc3c1)N(C(=O)c1ccc(C)c(C)c1)CC2 (stereo unspecified)	1%	12%[59 µM]	nt	nt	5%	22%
CCc1cc(-c2[nH]ncc2-c2ccc3c(c2)OCO3)c(O)cc1O	32µM*	?	7	-17	32µM*	?
COC(=O)c1ccc2c(=O)[nH]c(CSc3nc(-c4ccc(F)cc4)cs3)nc2c1	-6%	?	2	6	-6%	6%
COc1cccc(/C=N/Nc2ccc([N+](=O)[O-])cc2)c1O	-3%	?	-2	-8	-28%	1%
CC1CCCC(NC(=O)C2CCN(C(=O)Nc3ccccc3)CC2)C1C (stereo unspecified)	3%	17%[2.33 µM]	-18	-1	-5%	31%
CCOc1ccc(NC(=O)CN(C)C(=O)c2ccc(N3CCCC3)c([N+](=O)[O-])c2)cc1OCC	?	-2%[2.33 µM]	0	-3	-34%	-17%
CC1CC(C)(C)CC2(C1)NC(=O)N(CC(=O)N1CCN(Cc3ccc(C#N)cc3)CC1)C2=O (stereo unspecified)	-7%	50µM*	-15	3	-12%	-6%
COc1ccc(NC(=O)c2c(NCc3cccc(F)c3)sc3c2CCCC3)c(OC)c1	25µM*	10µM*	nt	nt	?	?
C=CCOc1c(CNc2ccc(S(N)(=O)=O)cc2)cccc1OC	2%	6%[59 µM]	3	-6	-2%[11.4 µM]	-24%
COC(=O)c1ccc(=O)c2nc3/c(=C/O)c(O)cc(=O)c3[nH]c12	0.71µM*	0.79µM*	-94*	-89*	0.63µM*	-69%
O=C(C(Cl)Cl)N1CCN(Cc2ccccc2)CC1	-2%	-6%	2	1	6%	30%
SMILES	BAZ2B inh	G9a inh	CtBP-E1A blk	Six1-Eya2 inh	JMJD2A Tudor	HP1b binding inh
CCN(CC(=O)Nc1ccc(NC(C)=O)cc1)C(=O)/C=C/c1ccco1	-22%	50µM*	4	-1	-7%	9%
CN(C)c1ccc(C(O)c2cc3ccccc3s2)cc1 (stereo unspecified)	nt	nt	?	?	32µM*	?
CC(C)(C)c1cc(CCC(=O)Nc2ccncc2)cc(C(C)(C)C)c1O	nt	nt	3	-1	-9%	23%
COc1ccc(S(=O)(=O)/N=C2\C=C(Nc3ccc(O)cc3)C(=O)c3ccccc32)cc1	8.9µM*	8.9µM*	-88*	?	5.6µM*	10µM*
CC(C)CC(=O)n1nc(-c2ccco2)nc1NCc1ccc(Cl)cc1	0%	-8%[59 µM]	nt	nt	1%	19%
CCC(=O)N1CCc2cc(S(=O)(=O)NCCC(=O)Nc3ccc(N(CC)CC)cc3C)ccc21	nt	10µM*	nt	nt	?	-14%
C=C1c2cc3c(cc2NC(=S)N1Cc1ccccc1)OCO3	-14%	nt	-10	-14	-26%	15%
Cc1cccc(NC(=O)CN2C(=O)CC(c3ccccc3)Sc3ccccc32)c1 (stereo unspecified)	-1%	18%[59 µM]	nt	nt	-11%	45%
COc1ccccc1C(=O)NC(=O)CSc1nc(C)cs1	0%	50µM*	-24	3	-4%	28%
Cc1ccc(S(=O)(=O)N(Cc2n[nH]c(=S)n2-c2ccccc2)c2ccccc2)cc1	?	nt	1	3	-28%	24%
CC(C)N1C(=O)S/C(=C/c2ccc(Sc3nc4ccccc4[nH]3)o2)C1=O	-29%	71µM*	-2	-4	-23%	7%
Cc1ccc(C2=N/C(=C\c3cccs3)C(=O)N2Nc2ccccc2)cc1	35µM*	?	-17	-23	?	?
Cc1cccc(CN2CC34C=CC(CC3S2(=O)=O)O4)c1 (stereo unspecified)	nt	nt	nt	nt	-16%	9%
CN(C)c1nc(N(C)C)c2cnn(C)c2n1	nt	nt	4	7	-3%	26%
COc1ccc(C(NC(=O)/C=C/c2ccco2)c2ccc(OC)cc2)cc1	50µM*	8.9µM*	2	-14	?	?
O=C(O)/C=C/C(=O)Nc1ccccc1SC(F)(F)C(F)(F)C(F)(F)F	-19%	45µM*	14	10	?	28%
O=C(CSC1=NNC(c2ccccn2)S1)Nc1cccc(Cl)c1 (stereo unspecified)	7.1µM*	nt	-96*	-89*	22µM*	14%
CCc1ccc2c(c1)NC(=O)C2(C)Cc1ccc(Cl)s1 (stereo unspecified)	nt	nt	3	1	nt	nt
